# Out of some 48,000 compounds screened, about 13,000 (27%) showed an effect of 50% or more. This is one part of the list.
# Test system: Wolbachia pipientis
# Test: Anti-Wolbachia Cell-Based Screen
# Assay type: functional
# Set-up: scale not given: in the data most compounds retested in dose-response had high values
# Settings: 5 µM
row,Structure (SMILES),Percent Effect [%]
1,CO[C@@H]1CCN(S(=O)(=O)c2cccs2)[C@H]1Cc1ccccc1,7.736
2,O=c1[nH]cc(N2CCCCC2)c(=O)[nH]1,67.95
3,COc1ccnc(NC(=O)c2cscc2C)c1,-3.049
4,CC(C)(C(=O)NCCS(N)(=O)=O)c1cccc(Br)c1,-14.63
5,CCC(CO)NC(=O)Nc1ccc(OCC(F)(F)F)c(C)c1 (configuration not stated),-12.14
6,O=C(CCn1cncn1)Nc1ccc(F)cc1OCC1CC1,-2.529
7,Cc1cc(NC2CCN(CC3CCCO3)CC2)n2nc(C)c(C)c2n1 (configuration not stated),11.1
8,COc1cccc(CN2CCCC2c2c(C)nn(C)c2C)c1 (configuration not stated),0.6284
9,c1ccc(-c2cnn3cc(CN4CCC5(CCO5)CC4)cnc23)cc1,-14.3
10,CN(CC(N)=O)S(=O)(=O)c1ccc(F)cc1Cl,0.3339
11,Cn1cc(C2CCCN2CC(=O)N(CCC#N)Cc2ccco2)cn1 (configuration not stated),0.296
12,Cc1nc(C)n(CC2CCCN(CCOc3cccc(F)c3)C2)n1 (configuration not stated),75.5
13,CCC(C)N(Cc1ccncc1)C(=O)CCC(=O)OC (configuration not stated),-41.55
14,Cc1cnc(C(=O)N2CCc3ncnc(C)c3CC2)cn1,-11.83
15,CCN(CC)c1nc2sc(C(=O)NCC(=O)OC)cc2s1,-6.557
16,CNC(=O)CCNC(=O)c1cccc(Cn2nc(C)cc2C)c1,-10.69
17,CC(C)(C)C(=O)Cn1nc(-c2ccccc2F)ccc1=O,-0.9957
18,NCCC1CN(c2nc(-c3ccccc3)nc3c2CCNC3)CCO1 (configuration not stated),-13.03
19,CC(C)C(Sc1nnnn1-c1ccccc1)C(=O)NCc1cccnc1 (configuration not stated),-6.711
20,CC(C)c1nc(C2CCCN(C(=O)c3nccn4ccnc34)C2)no1 (configuration not stated),101.8
21,CC(C)(C(=O)N1CCC(C(N)=O)C1)c1ccccc1F (configuration not stated),2.701
22,CC(C)CN1CC[C@@H]2[C@@H]1CCN2S(=O)(=O)c1cccs1.O=C(O)C(F)(F)F,-11.08
23,CC(C)(C)c1nnc(CN2CCN(S(C)(=O)=O)CC2)o1,12.09

row,Structure (SMILES),Percent Effect [%]
1,CC1c2ncc(Cn3cncn3)n2CCN1C(=O)c1cscn1 (configuration not stated),89.1
2,O=C(c1cccnc1)N1CCc2[nH]nc(Nc3ccccc3)c2C1,125.3
3,CC(C)(O)CN1CCN(C(=O)c2cccc3[nH]ncc23)CC1,5.71
4,Cc1cc(C)n(C2CN(CC(=O)NC3CCOCC3)C2)n1,-6.139
5,CN1CCC(Cc2cc(N(C)C)ncn2)C1 (configuration not stated),110.8
6,Cc1ccc(NCc2ccco2)cc1N1CCOC1=O,-6.269
7,Cc1cc(CNC(=O)c2cc(COc3cncc(Cl)c3)on2)n[nH]1,-4.866
8,Cn1ncnc1-c1ccnc(NCc2ccncc2)n1,2.269
9,Oc1nc(C2CC2)nc2c1nnn2C1CCN(Cc2ccoc2)CC1,197.8
10,CN1CCC(N(C)CCC(=O)N2CCC(Oc3ccc(Cl)cc3)CC2)C1 (configuration not stated),-10.05
11,COCC1CC2(CCN(C(=O)c3cnc4ccccc4c3)CC2)CO1.O=C(O)C(F)(F)F (configuration not stated),5.909
12,CCc1nccn1C1CCCN(C(=O)CCCc2ccccn2)C1 (configuration not stated),115.4
13,CN1CCCC(Cc2cncc(C(=O)NCC3CC3)c2)C1 (configuration not stated),-7.268
14,CN(Cc1ccco1)C(=O)CN1C(=O)c2ccccc2C1=O,72.08
15,CCN(CC)CCNCC1CCOC(C)(C)C1 (configuration not stated),101.9
16,O=C(CCNc1ncccn1)NCCc1ccc(Cl)s1,4.707
17,COCCCC(=O)N(C)c1ccc(F)c(Cl)c1,-0.2217
18,O=C(NCCc1cscn1)c1coc(CN2CCOCC2)c1,-2.273
19,NC(=O)C1Cc2ccccc2CN1CCC(=O)N1CCc2ccccc21 (configuration not stated),-4.733
20,Cc1ccoc1CNCc1nnc2n1CCCC2C(F)(F)F (configuration not stated),-14.27
21,CCc1nc(CNc2nc3c(s2)c(C)nn3C)cs1,-39.2
22,O=C(CCN1CCOC(C(F)(F)F)C1)NCc1ccccc1Cl (configuration not stated),4.795
23,Cc1ccsc1-c1nc(CN(C)Cc2noc(C(C)C)n2)c(C)o1,10.67

row,Structure (SMILES),Percent Effect [%]
1,O=C(NCCNS(=O)(=O)c1cccc(Cl)c1)C1CCCO1 (configuration not stated),-1.895
2,COC1CCN(C(=O)c2nn(-c3ccc(C(C)C)cc3)cc2O)CC1,2.392
3,Cc1cc(C)cc(C(=O)NCCCC2(C3OCCO3)CCOCC2)c1,11.75
4,Cc1cccc(C)c1CN1C(=O)CC2(CCSC2)C1=O (configuration not stated),-6.047
5,Cc1cc(C(=O)N2C[C@@H]3[C@@H](CN(C)CCCn4cccn4)[C@@H]3C2)c(C)o1,2.079
6,COCCN1CCC(NC(=O)Nc2cccc(F)c2)C1 (configuration not stated),-22.85
7,CCC(CC)N(Cc1ccc2c(c1)OCO2)C(=O)c1ccc(=O)n(C)c1,-1.967
8,CCCNc1ncc(-c2cc(C3CC3)nc(N)c2C#N)cn1,97.87
9,CN(C)S(=O)(=O)NCC1(c2ccccc2Br)CC1,-6.253
10,CC(C)N1CCC(CC(=O)N(C)CC(=O)c2ccc(O)cc2)CC1,-41.3
11,O=C(CN1CCCC1CCCO)NCc1ccccn1 (configuration not stated),111.1
12,Cc1ccc(CN(C)C(=O)C(C)n2ccnc2C(C)C)o1 (configuration not stated),90.15
13,Cc1ccc(NC2CCN(C(=O)COC3CCCC3)CC2)nn1,70.65
14,COCCN1CCC(CNCc2c[nH]nc2C(C)(C)C)CC1,88.21
15,CN1CCO[C@H]2CN(S(=O)(=O)c3ccc(C#N)cc3)C[C@H]21.O=C(O)C(F)(F)F,-17.08
16,O=C(O)C(F)(F)F.O=C(O)C(F)(F)F.c1ccc(CN2CCC3(CC2)CCN(c2ccccn2)C3)nc1,79.01
17,Cc1ccn2c(=O)cc(CSCC(=O)Nc3nnc(C(C)C)s3)nc2c1,111
18,Cc1nc(O)cc(C2CCCN(C(=O)CN(C)c3ccccc3)C2)n1 (configuration not stated),1.624
19,Cc1nn(C)c2c(=O)n(CC(=O)Nc3cc(Cl)cc(Cl)c3)nnc12,4.089
20,COc1ccc(C(=O)N2C[C@@H](C(=O)O)[C@H](c3ccccc3)C2)c(C)c1,-5.118
21,NC(=O)C1(CNCc2csc(-c3cccs3)n2)CCOCC1,-0.8866
